Reference: PubChem BioAssay (EPA / NIEHS)
Results filed as inconclusive are left out. Activity calls are given as the source filed them. The calls were made as follows, unless noted: active = hit-call score of the fitted dose curve at least 0.9, where 1 is the maximum; inactive = score below 0.9.

How the values were obtained:
[1] = CCTE_Shafer_MEA_dev_burst_rate: CCTE's Neural Network Formation Assay for Burst Rate, Shafer Lab (AID 2284042);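 as to AC50: potency for loss of burst rate below DMSO control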
Outline: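 Primary rat cortical neurons on PEI-coated 48-well MEA plates (laminin added with cells at plating) (16 electrodes/well), exposed from plating to day 12, dosing renewed at DIV 5 and 9. Burst rate averaged over active electrodes, recorded DIV 5, 7, 9, 12, summarized as AUC; loss versus DMSO.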

[2] = CCTE_Shafer_MEA_dev_bursting_electrodes_number: CCTE's Neural Network Formation Assay for Number of Bursting Electrodes, Shafer Lab (AID 2284043; active = hit-call score of the fitted dose curve at least 0.9, where 1 is the maximum;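 as to AC50: potency is for loss of bursting electrodes relative to DMSO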)
Outline: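 Primary rat cortical neurons plated on 16-electrode MEA wells, exposed from day 0 with compound renewed at DIV 5 and 9. Electrodes bursting ≥1 burst per 2 min counted on days 5, 7, 9 and 12; trapezoidal AUC across days, fitted for loss versus DMSO.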

[3] = CCTE_Shafer_MEA_dev_interburst_interval_mean: CCTE's Neural Network Formation Assay for Mean Interburst Interval, Shafer Lab (AID 2284046);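 also: well-mean interburst interval of bursting electrodes as AUC over four recording days; curve fitted for decrease in interburst interval relative to DMSO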
Outline: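 Recordings on days 5, 7, 9 and 12 give well-mean interburst interval across actively bursting electrodes, summarized as area under the curve. Cultures: rat cortical neurons, continuous exposure from day 0, compound renewed at feeds; decrease analyzed versus DMSO.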

[4] = CCTE_Shafer_MEA_dev_inter_network_spike_interval_mean: CCTE's Neural Network Formation Assay for Mean Inter-network Spike Interval, Shafer Lab (AID 2284047)
Outline: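 Primary rat cortical neurons on 16-electrode MEA wells, exposed from plating day 0 through DIV 12, compound renewed at DIV 5 and 9 media changes. Mean interval between network-spike peaks recorded DIV 5, 7, 9, 12; collapsed as trapezoidal AUC, fitted downward versus DMSO.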

[5] = CCTE_Shafer_MEA_dev_network_spike_number: CCTE's Neural Network Formation Assay for Number of Network Spikes, Shafer Lab (AID 2284048);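 as to AC50: fit as a loss of signal meaning fewer network spikes than DMSO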
Outline: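 Primary rat cortical neurons on PEI/laminin 48-well MEA plates, dosed from plating day 0 for 12 days, renewed at DIV 5 and 9. Network spike counts recorded DIV 5, 7, 9, 12, collapsed as trapezoidal AUC; DMSO baseline.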

[6] = CCTE_Shafer_MEA_dev_network_spike_peak: CCTE's Neural Network Formation Assay for Mean Number of Electrodes in Network Spike, Shafer Lab (AID 2284049);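 as to AC50: fitted for loss of signal meaning fewer electrodes in network spikes than DMSO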
Outline: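 Network-spike peak electrode count from recordings on days 5, 7, 9 and 12 was combined as trapezoidal area under the curve. Rat cortical cultures were treated continuously from plating, with compound renewed at each feed (DIV 5, 9); fits versus DMSO.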

[7] = CCTE_Shafer_MEA_dev_spike_duration_mean: CCTE's Neural Network Formation Assay for Mean Spike Duration, Shafer Lab (AID 2284051);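 also: mean network spike duration pooled as area under curve over DIV 5 to 12 recordings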;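 as to AC50: potency for a decrease in mean network spike duration versus DMSO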
Outline: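 Primary rat cortical neurons on 16-electrode MEA wells (PEI-coated, laminin in plating drop), exposed from plating through DIV 12 with compound renewed at DIV 5 and 9. Mean network-spike duration recorded DIV 5, 7, 9, 12; trapezoidal AUC across days, DMSO baseline.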

[8] = CCTE_Shafer_MEA_dev_network_spike_duration_std: CCTE's Neural Network Formation Assay for Standard Deviation of Network Spike Duration, Shafer Lab (AID 2284052);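 also: area under curve of spike duration SD across recording days 5 to 12; hits are decreases in network spike duration SD versus DMSO vehicle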
Outline: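 Primary rat cortical neurons on PEI-coated 16-electrode MEA wells, exposed from plating day 0 through day 12 with compound renewed at DIV 5 and 9. Network spike duration SD recorded on days 5, 7, 9, 12, collapsed as trapezoidal AUC; loss-of-signal fit versus DMSO.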

[9] = CCTE_Shafer_MEA_dev_per_network_spike_spike_number_mean: CCTE's Neural Network Formation Assay for Mean Number of Spikes in a Network Spike, Shafer Lab (AID 2284053);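 as to AC50: fitted as decrease in spikes per network spike relative to DMSO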
Outline: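 Primary rat cortical neurons on 48-well, 16-electrode MEA plates were exposed from plating to DIV 12, with dosing renewed on DIV 5 and 9. Spikes per network spike (0.05 s peak window) were recorded on DIV 5, 7, 9 and 12 and collapsed as trapezoidal AUC versus DMSO.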

[10] = CCTE_Shafer_MEA_dev_per_network_spike_spike_percent: CCTE's Neural Network Formation Assay for Percent of Spikes in a Network Spike, Shafer Lab (AID 2284054)
Outline: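 Rat primary cortical neurons were grown on 48-well MEA plates (16 electrodes/well), exposed from plating day 0 through day 12, with treatment renewed on DIV 5 and 9. Percent of spikes within 0.05 s network-spike peaks was measured, summarised as AUC across days 5, 7, 9, 12.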

[11] = CCTE_Shafer_MEA_dev_mutual_information_norm: CCTE's Neural Network Formation Assay for Mutual Information Normalization, Shafer Lab (AID 2284091);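 as to AC50: mutual information between electrodes summarised as area under curve across four recording days; potency is for a decrease in mutual information relative to DMSO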
Outline: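 Primary rat cortical neurons on PEI-coated 48-well MEA plates, 1.5 x 10^5 cells/well, exposed from day 0 through day 12 with re-dosing at DIV 5 and 9. Mutual information between electrodes recorded days 5, 7, 9, 12; trapezoidal AUC, loss-of-signal fit versus DMSO.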

[12] = CCTE_Shafer_MEA_dev_correlation_coefficient_mean: CCTE's Neural Network Formation Assay for Mean Correlation Coefficient, Shafer Lab (AID 2284093);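 as to AC50: well mean pairwise spike train correlation integrated as AUC over recording days 5 to 12; potency fitted for loss of correlation relative to DMSO vehicle wells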
Outline: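 Spontaneous activity recorded on days 5, 7, 9 and 12 post-plating; pairwise spike correlations are averaged across active electrodes and collapsed to an area-under-curve. Rat cortical cultures are dosed from plating through 12 days, with compound renewed at media changes.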

[13] = CCTE_Shafer_MEA_dev_LDH: CCTE's Lactate Dehydrogenase Assay for Cytotoxicity in the Neural Network Formation Assay, Shafer Lab (AID 2284068; active = hit-call score of the fitted dose curve at least 0.9, where 1 is the maximum;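 also: exposure for twelve days from plating with re-dosing on DIV 5 and 9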)
Outline: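 Primary rat cortical neurons were plated on PEI/laminin MEA plates and exposed from day 0 for twelve days, with compound renewed at DIV 5 and 9. Cytotoxicity was determined by spectrophotometric LDH assay relative to DMSO.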

[14] = CCTE_Shafer_MEA_acute_LDH: CCTE's Lactate Dehydrogenase Assay for Cytotoxicity in the Neural Acute Assay, Shafer Lab (AID 2284086; active = hit-call score of the fitted dose curve at least 0.9, where 1 is the maximum;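 also: active means LDH release rises above DMSO vehicle level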)
Outline: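 Primary rat cortical neurons on 48-well MEA plates, treated on day 13 or 15 post-plating. After the 40-min recording with compound, medium LDH release was read by absorbance at 490 nm. Gain of signal was fitted against DMSO negative control.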

[15] = system: DIO2 (gene 1734); assay: CCTE_GLTED_hDIO2: CCTE's human Deiodinase 2 (DIO2) Inhibition Assay, Great Lakes Toxicology and Ecology Division (GLTED) Lab (AID 2284050; active = hit-call score of the fitted dose curve at least 0.9, where 1 is the maximum)
Outline: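 Cell-free human DIO2 enzyme was incubated with test chemical for 3 h; iodide liberated from substrate was then quantified by the Sandell-Kolthoff reaction (absorbance), run in triplicate. Loss of signal versus DMSO baseline indicated inhibition.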

[16] = system: DIO3 (gene 1735); assay: CCTE_GLTED_hDIO3: CCTE's human Deiodinase 3 (DIO3) Inhibition Assay, Great Lakes Toxicology and Ecology Division (GLTED) Lab (AID 2284055; active = hit-call score of the fitted dose curve at least 0.9, where 1 is the maximum;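 also: potency is for inhibition seen as loss of released iodide signal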)
Outline: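 Cell-free assay with human DIO3 enzyme produced by adenovirus expression; enzyme incubated with test chemical for 3 hours. Liberated iodide then measured by Sandell-Kolthoff absorbance; loss of signal versus DMSO baseline indicates inhibition, run in triplicate.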

[17] = CCTE_Shafer_MEA_acute_AB: CCTE's Alamar Blue Assay for Cytotoxicity in the Neural Acute Assay, Shafer Lab (AID 2284069; active = hit-call score of the fitted dose curve at least 0.9, where 1 is the maximum;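 also: active compounds lower the viability signal compared with DMSO wells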)
Outline: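 Primary rat cortical neurons on MEA plates, exposed acutely after baseline recording on day 13 or 15 post-plating. Viability by CellTiter Blue resazurin reduction (1:6 reagent dilution), fluorescence 544/590 nm; loss of signal versus DMSO.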

Measured: AC50

OCC(F)(F)OC(F)(F)C(F)(F)OC(F)(F)C(F)(F)OC(F)(F)CO
not listed: [13] | [14] | [15] | [16] | [17]
inactive: all other assays above

CCCCC(CC)COP(=O)(Oc1ccccc1)Oc1ccccc1 (stereo not given)
active: [6] 1.67 µM | [13] 6.12 µM
not listed: [15] | [16] | [17]
inactive: all other assays above

O=P1(N(CCCl)CCCl)NCCCO1 (stereo not given)
active: [13] 11.6 µM
not listed: [14] | [15] | [16] | [17]
inactive: all other assays above

OCC(F)(F)OC(F)(F)C(F)(F)OC(F)(F)CO
not listed: [14] | [15] | [16] | [17]
inactive: all other assays above

CC(O)C(F)(F)C(F)(F)F (stereo not given)
not listed: [13] | [14] | [15] | [16] | [17]
inactive: all other assays above

C=CC(=O)OCC(F)(F)C(F)F
active: [2] 4.87 µM | [3] 8.7 µM | [6] 9.04 µM | [15] 47.3 µM | [7] 15 µM | [9] 4.85 µM | [10] 15 µM | [16] 52.4 µM | [13] 8.15 µM | [11] 5.12 µM | [12] 11.3 µM
inactive: [1] | [4] | [5] | [8]

c1ccc(OP(Oc2ccccc2)Oc2ccccc2)cc1
not listed: [14] | [15] | [16] | [17]
inactive: all other assays above

ClC1=C(Cl)C2(Cl)C3C(Cl)C(Cl)CC3C1(Cl)C2(Cl)Cl (stereo not given)
inactive: [4] | [8] | [17] | [14]
active: [1] 7.48 µM | [2] 7.54 µM | [3] 7.68 µM | [5] 1.98 µM | [6] 6.76 µM | [7] 7.67 µM | [9] 7.75 µM | [10] 7.62 µM | [13] 7.62 µM | [11] 7.75 µM | [12] 7.71 µM

O=S(=O)(c1ccc(O)cc1)c1ccc(O)cc1
not listed: [14] | [15] | [16] | [17]
inactive: all other assays above

O=P(Oc1ccccc1)(Oc1ccccc1)Oc1ccccc1
active: [6] 2.97 µM
not listed: [14] | [15] | [16] | [17]
inactive: all other assays above

c1cc2c3c(cccc3c1)CC2
not listed: [13] | [14] | [15] | [16] | [17]
inactive: all other assays above

O=C(O)C(F)(F)C(F)(F)C(=O)O
active: [12] 1.81 µM
not listed: [14] | [15] | [16] | [17]
inactive: all other assays above

O=C(O)C(F)(F)OC(F)(F)C(F)(F)OC(F)(F)C(=O)O
not listed: [13] | [14] | [15] | [16] | [17]
inactive: all other assays above
